Reference: PubChem BioAssay (Tox21)
Values joined by “and” are separate entries in the source; they are usually repeats but may differ in a detail not shown here. Equal entries are not always repeated. Inconclusive results are not listed. Entries that show only a call come without a potency. Active and inactive are the calls of the source. The call rests on the fitted dose curve; in most records, active means well fitted cell-killing curve with a large enough effect in the repeat runs; inconclusive means weak or mixed curves, or effect the other way; inactive means flat fitted curve, though single readings scatter.

Test: Caspase-3/7 induction in HepG2 cells by small molecules, qHTS cell viability counter screen (AID 1346981); further: nearly all actives have a fitted effect of over 30% in size
Conditions: CellTiter-Fluor fluorescence, 17 h; series mostly up to 92.4 µM; activity change, negative = cytotoxicity: at the top concentration
Description: U.S. Tox21 Program National Center for Advancing Translational Sciences [NCATS] NIH Chemical Genomics Center [NCGC] U.S. Environmental Protection Agency [EPA] National Institutes of Environmental Health Sciences [NIEHS] National Toxicology Program [NTP] U.S. Food and Drug Administration [FDA] Tox21 Assay Overview: Apoptosis is a process of programmed cell death and plays a central role in the development of multicellular organisms. It is a highly regulated process and induces cell death by activating caspases, which are the members of cysteine aspartic acid-specific protease (caspase) family. Caspases involved in apoptosis are classified by their mechanism of action as initiator caspases (caspase-2, -8, -9 and -10) and executioner caspases (caspase-3, -6, and -7). Inhibition of apoptosis results in number of cancers, autoimmune diseases, inflammatory diseases and viral infection. To identify small molecule compounds that induce apoptosis, a homogeneous, luminescent Caspase-Glo 3/7 assay was used. Wild type HepG2 cells were used to screen Tox21 libraries for identifying caspase-3/7 activity inducers. Also cytotoxicity of the compounds was tested in parallel by measuring the cell viability using CellTiter-Fluor assay system in the same wells.
Tox21 Assay Protocol Summary: HepG2 cells were dispensed at 2,000 per well in 5uL of culture medium into white solid bottom 1536-well plates (Corning Life Sciences, Corning, NY) using a Multidrop Combi (Thermo Scientific, Waltham, MA) dispenser. The assay plates were incubated at 37 C and 5% CO2 for 5hr, and then 23nL of compounds dissolved in DMSO and positive control were transferred using a Pintool station ([…], San Diego, CA). The assay plates were incubated at 37C and 5% CO2 for 17hr. For cytotoxicity read, after 16hr incubation at 37C, 1uL CellTiter-Fluor reagent (Promega Corporation, Madison, WI) was added to each well of the assay plates using Flying Reagent Dispenser (FRD, Aurora Discovery, San Diego, CA). After 1hr incubation at 37C and 5% CO2, the fluorescence signal was quantified using a ViewLux plate reader (PerkinElmer, Shelton, CT).

For `O=c1[nH]nnc2ccccc12`, which Potency is on record?
The Potency was “inactive”.

For `CCCCCCCCCCCCCCO`, which Potency is on record?
Its Potency is “inactive”.

For `CC1=CC(=O)NS(=O)(=O)O1`, which Potency is on record?
The Potency was “inactive”.

Which Potency does the source give for `O=S1(=O)CC=CC1` here?
The Potency was “inactive”.

Which “activity change, negative = cytotoxicity” value does the source give for `CN(C)CCC(c1ccc(Cl)cc1)c1ccccn1` (stereo not given) here?
The value was -9.97% (inactive).

For `CCCCN(CCCC)CCCC`, which Potency is on record?
Its Potency is “inactive”.

Which “activity change, negative = cytotoxicity” value does the source give for `CCCCCCCCCCCCc1ccccc1` here?
The value was 7.86% (inactive).

Which Potency does the source give for `COc1ccc2cc([C@H](C)C(=O)O)ccc2c1` here?
Its Potency is “inactive”.

For `COc1ccc(Cl)cc1C(=O)NCCc1ccc(S(=O)(=O)NC(=O)NC2CCCCC2)cc1`, which Potency is on record?
The Potency was “inactive”.

For `N[C@@H](Cc1cc(I)c(Oc2cc(I)c(O)c(I)c2)c(I)c1)C(=O)O`, which Potency is on record?
Its Potency is “inactive”.

Which “activity change, negative = cytotoxicity” value does the source give for `C=C(C)C(=O)Nc1ccc(Cl)c(Cl)c1` here?
Its value is -10.6% (inactive).

For `C[C@H]1C[C@@H]2[C@H]([C@@H](O)C[C@@]3(C)[C@H]2CC[C@]3(O)C(=O)CO)[C@@]2(C)C=CC(=O)C=C12`, which Potency is on record?
The Potency was “inactive”.

Which Potency does the source give for `Cc1ccc2oc(=O)ccc2c1` here?
Its Potency is “inactive”.

With `Cc1cc(C)c(C)cc1C` as the molecule, how does the “activity change, negative = cytotoxicity” value read?
The value was -8.58% (inactive).

With `CCCCCCCCCCCCS` as the molecule, how does the Potency read?
The Potency was “inactive”.

Which Potency does the source give for `CC(=O)c1ccccc1` here?
Its Potency is “inactive”.

Which Potency does the source give for `CC(C)CC(=O)CC(C)C` here?
The Potency was “inactive”.

With `O=C(O)CCCC[C@@H]1SC[C@@H]2NC(=O)N[C@@H]21` as the molecule, how does the Potency read?
Its Potency is “inactive”.

With `COc1ccc(NC(C)=O)cc1N` as the molecule, how does the Potency read?
Its Potency is “inactive”.

With `CC(O)COCC(C)O` (stereo not given) as the molecule, how does the Potency read?
The Potency was “inactive”.

Which Potency does the source give for `Cc1cccnc1` here?
The Potency was “inactive”.

With `c1ccc2c(c1)ccc1ccccc12` as the molecule, how does the Potency read?
The Potency was “inactive”.

For `COCCCOc1ccnc(CS(=O)c2nc3ccccc3[nH]2)c1C` (stereo not given), which Potency is on record?
Its Potency is “inactive”.

For `C#C[C@]1(O)CC[C@H]2[C@@H]3CCC4=CC(=O)CC[C@@H]4[C@H]3CC[C@@]21C`, which Potency is on record?
The Potency was “inactive”.

For `O=C(Oc1ccccc1)c1ccccc1`, which “activity change, negative = cytotoxicity” value is on record?
The value was -1.57% (inactive).

For `CCN(CC)CCCC(C)Nc1ccnc2cc(Cl)ccc12` (stereo not given), which activity change, negative = cytotoxicity is on record?
Its activity change, negative = cytotoxicity is -14.1% [at 8.39 µM] (inactive) and -16.1% [at 19 µM] (inactive).

Which Potency does the source give for `CCCCCC(N)=O` here?
Its Potency is “inactive”.

For `CCCCCCCCCCCCCCCO`, which Potency is on record?
The Potency was “inactive”.

Which Potency does the source give for `CCCSc1ccc2nc(NC(=O)OC)[nH]c2c1` here?
Its Potency is “inactive”.

Which Potency does the source give for `OCC(CO)(CBr)CBr` here?
The Potency was “inactive”.

Which “activity change, negative = cytotoxicity” value does the source give for `C[C@H]1C[C@H]2[C@@H]3CCC4=CC(=O)C=C[C@]4(C)[C@@]3(F)[C@@H](O)C[C@]2(C)[C@@]1(O)C(=O)CO` here?
The value was 9.09% [at 42.5 µM] (inactive).

With `ON=C1CCCCC1` as the molecule, how does the Potency read?
The Potency was “inactive”.

For `OCCOCCOCCO`, which Potency is on record?
The Potency was “inactive”.

For `O=C(CC(C(=O)OC1CCCCC1)S(=O)(=O)O)OC1CCCCC1` (stereo not given), which Potency is on record?
The Potency was “inactive”.

With `CCOC(=O)NNc1nncc2ccccc12` as the molecule, how does the Potency read?
The Potency was “inactive”.

With `CC(C)(C)[C@@H](O)[C@@H](Cc1ccc(Cl)cc1)n1cncn1` as the molecule, how does the Potency read?
Its Potency is “inactive”.

Which Potency does the source give for `CCCCC(CC)COC(=O)CS` (stereo not given) here?
The Potency was “inactive”.

For `COc1cc(Cc2cnc(N)nc2N)cc(OC)c1OC`, which Potency is on record?
The Potency was “inactive”.

Which Potency does the source give for `CN(C)CCC(c1ccccc1)c1ccccn1` (stereo not given) here?
The Potency was “inactive”.

With `C=C(C)C(=O)OCCOCCOCCOC(=O)C(=C)C` as the molecule, how does the Potency read?
The Potency was “inactive”.
